Screening results as filed in PubChem.
Sampled rows, rich in hits. Any-hit rate of the full collection: about 2.8%.
WRN inhibitor – blocks human WRN helicase. WRN helicase unwinding, fluorescent forked duplex, kinetic. Potency, µM (top dose mostly 114 µM), for inactives: at the highest dose activity change, negative = inhibition, hits mostly inhibitors. Q14191. hit rate 0.46% among 360,000; also: potency is read from the fitted curve at half-maximal effect; % is scaled to controls: 0 for no effect and ±100 for the full control effect; nearly all actives have a fitted effect of over 55% in size
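Kinetic fluorescence helicase assay: unwinding of a quenched forked DNA duplex (100 nM final) with 2 mM ATP final raises red fluorescence (525/598 nm). Compounds sat 15 min at room temperature with 20 nM WRN beforehand.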
PI5P4K alpha inh – inhibitors of human PI5P4K alpha; P48426; PI5P4Kalpha enzyme, ADP-Glo luminescence, 60 min; stronger effect = lower value; max response, %; hit rate 1.2% among 330,000; AID 652105; active = max response of -50% or lower; inconclusive = between -30% and -50%; inactive = -30% or higher; also: value at the top dose of about 77 µM; % is scaled to controls: 0 for no effect and ±100 for the full control effect
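PI5P4Kalpha ADP-Glo assay; 5 microM ATP final; 60 min RT reaction; HEPES pH 7.4/EGTA/CHAPS, 5% DMSO; controls lacking substrate or enzyme; luminescent end-point.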
Pol eta inh-1 – DNA polymerase eta (human) inhibition; recombinant Pol eta, fluorescent DNA replication assay; hit rate 1.2% among 390,000; Potency, µM (series often up to 114 µM), without a hit: top-dose activity change, negative = inhibition, hits mostly inhibitors; also: potency is read from the fitted curve at half-maximal effect; % is scaled to controls: 0 for no effect and ±100 for the full control effect
Target sequence (Q9Y253 whole entry, looked up): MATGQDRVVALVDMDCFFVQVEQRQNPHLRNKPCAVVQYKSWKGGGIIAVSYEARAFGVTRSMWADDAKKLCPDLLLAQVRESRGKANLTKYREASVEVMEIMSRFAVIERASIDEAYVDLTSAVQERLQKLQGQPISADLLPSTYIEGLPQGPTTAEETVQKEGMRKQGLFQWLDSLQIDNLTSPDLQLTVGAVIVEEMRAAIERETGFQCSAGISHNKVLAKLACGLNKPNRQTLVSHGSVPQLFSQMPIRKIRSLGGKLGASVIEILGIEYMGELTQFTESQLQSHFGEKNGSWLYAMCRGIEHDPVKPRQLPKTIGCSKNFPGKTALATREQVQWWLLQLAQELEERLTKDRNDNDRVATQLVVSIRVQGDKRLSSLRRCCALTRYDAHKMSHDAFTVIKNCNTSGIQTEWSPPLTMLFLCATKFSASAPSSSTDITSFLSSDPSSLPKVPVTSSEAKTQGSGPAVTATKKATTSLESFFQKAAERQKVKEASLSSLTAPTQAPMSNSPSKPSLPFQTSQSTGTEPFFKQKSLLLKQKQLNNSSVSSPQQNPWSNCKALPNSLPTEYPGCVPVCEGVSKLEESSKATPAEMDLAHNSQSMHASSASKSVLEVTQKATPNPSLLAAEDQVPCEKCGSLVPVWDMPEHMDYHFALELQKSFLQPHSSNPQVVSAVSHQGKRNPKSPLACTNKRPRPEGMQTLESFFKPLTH
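Pol eta (10 nM) was preincubated with compounds for 15 min at room temperature, after which fluorescent replication substrate (50 nM final) was added to start the reaction. Fluorescence was read kinetically at 0 and 10 min.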
Pol iota inh – DNA polymerase iota (human) inhibition; AID 588590; hit rate 1% among 390,000; Q9UNA4; Potency, µM (titrated, usually from 115 µM), for the others: at the highest dose activity, negative = inhibition, hits mostly inhibitors; Pol iota fluorescent replication assay, 10 min; also: potency is read from the fitted curve at half-maximal effect
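Fluorescent replication assay read twice, at 0 min and 10 min after adding 50 nM (final) substrate. Enzyme (10 nM) and compounds were first incubated 15 min at room temperature; enzyme-free buffer wells were negative controls.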
Pol beta inh – inhibitors of human DNA polymerase beta. hit rate 1.3% among 340,000. Potency, µM (top dose mostly 114 µM), for the others: top-dose activity change, negative = inhibition, actives largely listed as inhibitors. Pol beta primer extension/strand displacement, fluorescence kinetic; also: potency is read from the fitted curve at half-maximal effect; % is scaled to controls: 0 for no effect and ±100 for the full control effect
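Human Pol beta at 10 nM; strand-displacement substrate 50 nM final. Compound exposure 15 min at room temperature before start, reaction 10 min at room temperature.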
Pol kappa inh-1 – inhibitors of human DNA polymerase kappa. purified Pol kappa, fluorescent DNA synthesis assay, 10 min. Potency, µM (top dose mostly 107 µM), for the others: top-dose activity, negative = inhibition, usual class: inhibitors. hit rate 0.53% among 400,000. AID 588579; also: potency is read from the fitted curve at half-maximal effect; % is scaled to controls: 0 for no effect and ±100 for the full control effect
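Kinetic fluorescence readout at 0 and 10 min followed reaction start with substrate at 50 nM final. Beforehand, enzyme (10 nM Pol kappa) stood 15 min with compound at room temperature; buffer-only wells were negative controls.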
GALK confirm – confirmation of human galactokinase (GALK) inhibitors. shares compounds with Pol eta inh-1. purified GALK, Kinase-Glo ATP depletion luminescence. Potency, µM (titrated, usually from 115 µM), without a hit: at the highest dose activity, negative = inhibition, most hits filed as inhibitors. hit rate 70% among 150. AID 2015
GALK redox cs – redox cycling activity in phenol red-HRP assay; shares compounds with Pol eta inh-1; Phenol red-HRP H2O2 redox cycling, absorbance 600 nm; Potency, µM (titrated, usually from 115 µM), for inactives: top-dose activity change, negative = H2O2 signal, actives largely listed as inhibitors; hit rate 40% among 150; AID 2035
HEK293 viability – counter-screen for GALK inhibitors: HEK293 cell cytotoxicity. shares compounds with Pol eta inh-1. HEK-293 viability, ATP luminescence (CellTiter-Glo), 24/48 h. Potency, µM (top dose mostly 46.1 µM), for the others: top-dose activity change, negative = cytotoxicity, most hits filed as inhibitors. hit rate 10% among 170; also: potency is read from the fitted curve at half-maximal effect; % is scaled to controls: 0 for no effect and ±100 for the full control effect
Pol kappa inh-2 – confirmation of human DNA polymerase kappa inhibitors; shares compounds with Pol eta inh-1; purified Pol-kappa, fluorescent strand-displacement substrate; Potency, µM, actives largely listed as inhibitors; hit rate 76% among 920; AID 720501; also: potency is read from the fitted curve at half-maximal effect
Pol eta inh-2 – confirmation of human DNA polymerase eta inhibitors. Potency, µM, actives largely listed as inhibitors. Pol eta primer extension, TAMRA/BHQ fluorescence, 10 min. shares compounds with Pol eta inh-1. hit rate 64% among 2,600; also: potency is read from the fitted curve at half-maximal effect
* = called active by the depositor; ? = inconclusive; · = no result shown; [ ] = remark or other dose. Unless noted, calls follow the shape of the dose curve; as a rule, active = well fitted curve in the direction sought with a large enough effect; inconclusive = small, poorly fitted or top-dose-only effect, or another doubt; inactive = no such curve, though single readings can be large; an effect the other way counts as inactive or inconclusive.

SMILES	WRN inhibitor	PI5P4K alpha inh	Pol eta inh-1	Pol iota inh	Pol beta inh	Pol kappa inh-1	Pol eta inh-2	others
O=C(O)C1Cc2ccccc2CN1C(=O)COc1ccc(Cl)cc1Cl (stereo not given)	-7%[11.6 µM]	3	25µM*	12%	?	-42%	?
Nc1nonc1C(=O)N/N=C/c1ccc(-c2ccc(Cl)c(C(=O)O)c2)o1	?	-24	13µM*	22µM*	?	?	48*
CC1=NN(c2cccc(C(=O)O)c2)C(=O)/C1=C\C=C/c1ccccc1	?	-30	18µM*	?	0%	-15%	27*
CC[C@H](C)/C=C(C)/C=C/C1=CC2=CC(=O)[C@]3(C)OC(=O)[C@@H](C(C)=O)[C@@H]3C2=CO1	-24%	-60*	25µM*	22µM*	35µM*	79µM*	?
COc1ccc(OCCn2nnc3sc4c(c3c2=O)CCCC4)cc1	·	·	·	71µM*	11µM*	?	?	Pol kappa inh-2=?
Ic1ccc(/C=C2\C=Cc3ccccc32)cc1	·	·	·	-2%	·	-13%	·
N#Cc1c(NC(=O)c2ccc(Br)o2)n(-c2ccccc2)c2nc3ccccc3nc12	4%	-10	35µM*	10µM*	-1%	-5%	·	GALK confirm=27µM*;GALK redox cs=5.3µM*;HEK293 viability=-12%
COc1cccc(/C=C2/C(=O)NN(c3ccc(C)c(C)c3)C2=O)c1	-2%	2	-12%	?	?	-1%	·
NC(=O)C1O[C@@H](O)[C@H](O)[C@@H](O)[C@H]1O (stereo not given in full)	·	·	·	·	·	11%[60.1 µM]	·
Cc1cc2nc(-c3ccc(NC(=O)c4ccccc4F)cc3)oc2cc1C	·	·	-6%	?	-28%	-41%	·
Cc1ccc(/C=C/C(=O)O)cc1S(=O)(=O)N1CCCCC1	-12%	-7	-2%	21%	2%	12%	·
O=C1CSC(=S)N1N=Cc1ccc(Cl)s1	20µM*	-55*	?	14µM*	·	?	54*	Pol kappa inh-2=17*
CCCNC(=O)c1ccc2nc(-c3ccccc3)c(-c3ccccc3)nc2c1	-8%	7	-12%	5%	-16%	-4%	·
CC(C)c1nn2c(=O)cc(COC(=O)c3cccc(NC(=O)c4cccs4)c3)nc2s1	·	·	-21%	-6%	0%	0%[60.1 µM]	·
Cc1ccc(C(=O)N/C(=C/c2ccco2)C(=O)NCc2ccco2)cc1	?	4	32µM*	?	35µM*	?	76*	Pol kappa inh-2=60*
CN(C)S(=O)(=O)c1ccc(Cl)c(NC(=O)COC(=O)/C=C/c2ccco2)c1	-15%	-27	?	?	?	-30%	?
CCOC(=O)Cc1nnc(NC(=O)CSc2nnc3c(n2)[nH]c2ccccc23)s1	?	-19	20µM*	25µM*	18µM*	79µM*	43*
CCOC(=O)C1=C(C)N(CCCCCC(=O)O)C(=O)NC1c1ccc(Cl)cc1 (stereo not given)	0%	-7	-22%	6%	12%	5%	·
O=C(O)C1CN(c2nc(Cl)ccc2[N+](=O)[O-])C1	-13%	-12	20µM*	15%	35µM*	-9%	30*	Pol kappa inh-2=67*
CCOc1cc(C2CC(=O)NC(SCC)=C2C#N)ccc1O (stereo not given)	0%	4	-9%	13%	22%	2%	·
CCc1ccc(-n2nnnc2SCC(=O)Nc2ccc(NC(C)=O)cc2)cc1	3%	-5	-1%	9%	3%	1%	·
COc1ccc(NC(=O)C2CCCN(S(=O)(=O)c3ccc(Br)s3)C2)cc1 (stereo not given)	·	·	-9%	5%	0%	-3%	·
Cc1snc(S(=O)(=O)/C(C#N)=N/Nc2cccc(C(F)(F)F)c2)c1C#N	-29%	27	1%	-2%	21%	-21%	·	GALK confirm=24µM*;GALK redox cs=1%;HEK293 viability=11%
O=C(O)CN1C(=O)/C(=C\c2cc(Br)ccc2OCc2ccc(F)cc2)SC1=S	?	?	40µM*	40µM*	40µM*	-69%	?
CC1(C)OC(=O)C(=Cc2ccc(-c3ccc(Cl)c(C(=O)O)c3)o2)C(=O)O1	45µM*	?	10µM*	?	?	40µM*	27*
SMILES	WRN inhibitor	PI5P4K alpha inh	Pol eta inh-1	Pol iota inh	Pol beta inh	Pol kappa inh-1	Pol eta inh-2	others
COc1ccc(C(=O)NCc2ccc3c(c2)CCN3C(C)=O)c(OC)c1	·	·	-8%	-3%	3%	-11%[60.1 µM]	·
O=c1cc(O)c2sc3nc(C(F)(F)F)c4c(c3c2[nH]1)CCCCC4	-5%	-24	1%	41%	11%	0%	·
Cc1cc(NS(=O)(=O)c2ccc(NC(=O)c3cc4c(=O)n5ccccc5nc4s3)cc2)nc(C)n1	?	?	20µM*	50µM*	?	89µM*	60*
Cc1ccc(C(=O)COC(=O)c2cc(=O)[nH]c3ccccc23)cc1C	-8%[11.6 µM]	1	50µM*	26%	6%	-14%	67*
Cc1ccc(-c2cc(C(=O)N3CC(C)CC(C)C3)c3ccccc3n2)o1 (stereo not given)	50µM*	?	79µM*	-16%	40µM*	?	76*
Cc1ccnc2ccc(Br)cc12	·	·	·	29%	·	-3%	·
CCc1cccc(-n2nnc(-c3nsc(NC(=O)c4cccc(OC)c4)n3)c2C)c1	·	·	4%	3%	-3%	-4%	·
O=C(NCCc1ccccc1)c1ccc(CSc2nc3ccncc3n2Cc2ccccc2)cc1	·	·	-15%	30%	9%	1%	·
Cc1ccc2c(c1)N(C(=O)Nc1cccc3c1CCCC3)CC(C)O2 (stereo not given)	·	·	-18%	7%	12%	-3%	·
